Measured values reported in PubChem BioAssay (NCI).
The panel holds about 83,000 compounds, 20% with a hit somewhere; the sample as a whole holds those more often.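 The endpoint reported here, percent growth, reads 100 for growth as untreated, 0 for no net growth and -100 for all cells dead.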 Active and inactive are the calls of the source. Rule for the calls: active = growth percent below 10; inactive = the rest.

Key:
Test in all cases: NCI-60 one-dose screen, 48 h (100 = growth as untreated, 0 = no growth, -100 = all killed)
Settings in all cases: 10 µM unless noted
SK-MEL-2 melanoma = test system: SK-MEL-2 melanoma
EKVX NSCLC = test system: EKVX NSCLC
SN12C renal = test system: SN12C renal
UO-31 renal = test system: UO-31 renal
TK-10 renal = test system: TK-10 renal
ACHN renal = test system: ACHN renal
CAKI-1 renal = test system: CAKI-1 renal
A498 renal = test system: A498 renal
CCRF-CEM leukemia = test system: CCRF-CEM leukemia
MOLT-4 leukemia = test system: MOLT-4 leukemia

Measured: growth

COC(=O)[C@H](C)NC(=O)[C@@H]1CCCN1C(=O)CNC(=O)[C@H](C)N
inactive: SK-MEL-2 melanoma 113% | EKVX NSCLC 89.6% | SN12C renal 105% | UO-31 renal 91.2% | TK-10 renal 95.5% | ACHN renal 108% | CAKI-1 renal 88.4% | A498 renal 93.2% | CCRF-CEM leukemia 115%

CC(Cc1cccc2ccccc12)C(N)=O (configuration not stated)
inactive: SK-MEL-2 melanoma 105% | EKVX NSCLC 104% | SN12C renal 97.2% | UO-31 renal 87.3% | TK-10 renal 98.7% | ACHN renal 103% | CAKI-1 renal 93.8% | A498 renal 100% | CCRF-CEM leukemia 97.1% | MOLT-4 leukemia 99.8%

Cc1ccc(Nc2cc(N)nc(N)n2)cc1
inactive: SK-MEL-2 melanoma 112% | EKVX NSCLC 95.7% | SN12C renal 110% | UO-31 renal 87.7% | TK-10 renal 108% | ACHN renal 102% | CAKI-1 renal 87.1% | A498 renal 105% | CCRF-CEM leukemia 107%

CC(=O)Oc1ccccc1C(=O)N(Cc1ccc2c(Cl)cc(Cl)c(O)c2n1)c1ccccc1
inactive: SK-MEL-2 melanoma 66.7% | EKVX NSCLC 37.4% | SN12C renal 46.8% | UO-31 renal 29.9% | TK-10 renal 81.3% | ACHN renal 33.8% | CAKI-1 renal 38.9% | A498 renal 57.6% | CCRF-CEM leukemia 31.3%

O=C(OCC(O)C(=O)NC12CC3CC(CC(C3)C1)C2)c1cccc(Br)c1 (configuration not stated)
inactive: SK-MEL-2 melanoma 103% | EKVX NSCLC 96.4% | SN12C renal 102% | UO-31 renal 84.9% | TK-10 renal 109% | ACHN renal 101% | CAKI-1 renal 96.2% | A498 renal 94.4% | CCRF-CEM leukemia 81.9%

C=CCn1c(SCC(=O)Nc2ccc(C(=O)/C=C/c3ccc(Cl)cc3)cc2)nnc1-c1ccc(Cl)c(Cl)c1
inactive: SK-MEL-2 melanoma 76.6% | EKVX NSCLC 79.7% | SN12C renal 82.3% | UO-31 renal 54.4% | TK-10 renal 86.2% | ACHN renal 87.7% | CAKI-1 renal 63.5% | A498 renal 83.9% | CCRF-CEM leukemia 52.9%

COc1ccccc1NC(=O)n1c(=O)cc(C)c2ccc(O)cc21
inactive: SK-MEL-2 melanoma 101% | EKVX NSCLC 100% | SN12C renal 101% | UO-31 renal 88.6% | TK-10 renal 111% | ACHN renal 110% | CAKI-1 renal 99.6% | A498 renal 113% | CCRF-CEM leukemia 107% | MOLT-4 leukemia 103%

O=C(Nc1ccccc1CNc1nc(Nc2ccc(OCCN3CCCC3)cc2)ncc1Cl)NC1CCCCC1
inactive: SK-MEL-2 melanoma 115% | EKVX NSCLC 95% | SN12C renal 88.1% | UO-31 renal 56.3% | TK-10 renal 116% | ACHN renal 78.2% | CAKI-1 renal 94.3% | A498 renal 75.3% | CCRF-CEM leukemia 12% | MOLT-4 leukemia 72.3%

COc1ccc(C(=O)/C=C/c2ccc(C)cc2)cc1S(N)(=O)=O
active: SN12C renal 6.38%
inactive: SK-MEL-2 melanoma 87.1% | EKVX NSCLC 81% | UO-31 renal 37.4% | TK-10 renal 73.1% | ACHN renal 55.8% | CAKI-1 renal 73.6% | A498 renal 82.7% | CCRF-CEM leukemia 23.7%

COC(=O)CCc1c(/C=C2\N=C(c3ccc[nH]3)C=C2OC)[nH]c(C)c1C(=O)OCc1ccccc1
inactive: EKVX NSCLC 27.4% | SN12C renal 15.8% | TK-10 renal 18.4% | A498 renal 15.1%
active: SK-MEL-2 melanoma -27.8% | UO-31 renal -67.2% | ACHN renal 4.36% | CAKI-1 renal -3.87% | CCRF-CEM leukemia 1.47%

COC(=O)c1nc(-c2ccccc2)oc1S(=O)(=O)NCC(c1ccc(Cl)cc1)N1CCCCC1 (configuration not stated)
active: CCRF-CEM leukemia -19.2% | MOLT-4 leukemia 1.79%
inactive: SK-MEL-2 melanoma 93.8% | EKVX NSCLC 104% | SN12C renal 75.5% | UO-31 renal 61.2% | TK-10 renal 67.3% | ACHN renal 68.2% | CAKI-1 renal 49.4% | A498 renal 96.4%

Cc1ccc(C(=O)Nc2ccc(CN3CCN(C)CC3)c(C(F)(F)F)c2)cc1C#Cc1cnc(N)c2ccccc12
active: SK-MEL-2 melanoma -26.6% | UO-31 renal -34.9% | ACHN renal -91.8% | CAKI-1 renal -81.6% | A498 renal -32.5% | CCRF-CEM leukemia -15.7%
inactive: EKVX NSCLC 36% | SN12C renal 11.3% | TK-10 renal 29.9%

CC(=O)OCC(=O)O[C@@H]1C[C@]2(C(C)C)O[C@@]1(C)[C@@H]1CC[C@@H](C)[C@H]1[C@@H]2OC(=O)/C=C/c1ccccc1
inactive: SK-MEL-2 melanoma 90.9% | EKVX NSCLC 68.9% | SN12C renal 20.3% | TK-10 renal 81.1% | CCRF-CEM leukemia 70.7% | MOLT-4 leukemia 74.5%
active: UO-31 renal -83.3% | ACHN renal -4.65% | CAKI-1 renal -2.07% | A498 renal -92.5%

Cn1nc(-c2ccc(Cl)cc2)nc2c(=O)n(C)c(=O)nc1-2
inactive: UO-31 renal 12.3% | TK-10 renal 70.3%
active: SK-MEL-2 melanoma -44.6% | EKVX NSCLC -31.2% | SN12C renal -72.5% | ACHN renal -88.7% | CAKI-1 renal 6.17% | A498 renal -94.8% | CCRF-CEM leukemia -27.6% | MOLT-4 leukemia -47.3%

CCN(CC)CCOc1ccc(/C(=C(\C)Cc2ccc(OC)cc2)c2ccc(O)cc2)cc1
inactive: EKVX NSCLC 66.5% | SN12C renal 54.9% | TK-10 renal 35.8% | ACHN renal 18.9% | A498 renal 92.9%
active: SK-MEL-2 melanoma -45.7% | UO-31 renal -34.2% | CAKI-1 renal -21.3% | CCRF-CEM leukemia -3.51% | MOLT-4 leukemia -9%

COc1ccc(C(c2cc(OC)c(OC)c(OC)c2)n2cncn2)cc1O (configuration not stated)
active: A498 renal 9.66% | CCRF-CEM leukemia 9.34%
inactive: SK-MEL-2 melanoma 55.9% | EKVX NSCLC 39.8% | SN12C renal 39.3% | UO-31 renal 58% | TK-10 renal 61.3% | ACHN renal 52.4% | CAKI-1 renal 40.4% | MOLT-4 leukemia 16.7%

O=C(Nc1ccc(Oc2cccc(F)c2)c(Cl)c1)c1cnccn1
inactive: SK-MEL-2 melanoma 37.7% | EKVX NSCLC 51.3% | SN12C renal 45.6% | UO-31 renal 43.4% | TK-10 renal 59.5% | ACHN renal 37.7% | CAKI-1 renal 25.2% | A498 renal 69.4% | CCRF-CEM leukemia 18.4% | MOLT-4 leukemia 41.2%

CN1CCN(CCCNC(=O)c2c3c(n4ccccc24)C(=O)c2ncccc2C3=O)CC1
active: SK-MEL-2 melanoma 9.41% | SN12C renal -48.5% | ACHN renal 7.62% | CCRF-CEM leukemia -11.5% | MOLT-4 leukemia -35.1%
inactive: EKVX NSCLC 24% | UO-31 renal 32.2% | TK-10 renal 56.7% | CAKI-1 renal 75.4% | A498 renal 45.8%

[2H]C([2H])([2H])Oc1ccc(/C=C/C(=O)/C=C(/C=C/c2ccc(OC([2H])([2H])[2H])c(OC([2H])([2H])[2H])c2OC([2H])([2H])[2H])OB(F)F)c(OC([2H])([2H])[2H])c1OC([2H])([2H])[2H]
inactive: SK-MEL-2 melanoma 94.9% | EKVX NSCLC 88.7% | SN12C renal 56.7% | UO-31 renal 38.8% | TK-10 renal 74.2% | ACHN renal 14.4% | CAKI-1 renal 48.6% | A498 renal 107% | MOLT-4 leukemia 23.8%
active: CCRF-CEM leukemia -2.51%

FC(F)(F)c1cc(N2CCCCC2)nc(NCCCNc2ccnc3cc(Cl)ccc23)n1
inactive: SK-MEL-2 melanoma 64.9% | EKVX NSCLC 48.3% | SN12C renal 69.1% | UO-31 renal 46.8% | TK-10 renal 63.6% | ACHN renal 65.8% | CAKI-1 renal 60.7% | A498 renal 47.8% | CCRF-CEM leukemia 54% | MOLT-4 leukemia 40%

C=CCNc1nc(O)c(/C=C2\C=Nc3ncccc32)s1
inactive: EKVX NSCLC 30.5% | SN12C renal 24% | CAKI-1 renal 30.2%
active: SK-MEL-2 melanoma -8.35% | UO-31 renal 3.09% | TK-10 renal 1.67% | ACHN renal -1.22% | A498 renal -34.5% | CCRF-CEM leukemia 7.13% | MOLT-4 leukemia 5.78%

COC1=C(OC)C(=O)C(CCCCCCCCCCO)=C(C)C1=O
inactive: SK-MEL-2 melanoma 49.8% | EKVX NSCLC 89.8% | SN12C renal 57.6% | UO-31 renal 70.2% | TK-10 renal 112% | ACHN renal 60.5% | CAKI-1 renal 61% | A498 renal 103% | CCRF-CEM leukemia 29.1% | MOLT-4 leukemia 28.1%

O=C(Nc1ccc2[nH]ncc2c1)c1csc(Nc2ccccc2)n1
inactive: SK-MEL-2 melanoma 29.6% | EKVX NSCLC 45.8% | SN12C renal 41.1% | UO-31 renal 45.5% | TK-10 renal 48.1% | ACHN renal 56.5% | CAKI-1 renal 36.5% | A498 renal 22.2% | CCRF-CEM leukemia 19.4% | MOLT-4 leukemia 43.9%

CC(C)(C)c1ccc(C(=O)Nc2sc3c(c2C#N)CCC(=O)C3)cc1
inactive: SK-MEL-2 melanoma 12.8% | EKVX NSCLC 19.1% | TK-10 renal 24.3% | A498 renal 89.8% | MOLT-4 leukemia 10.6%
active: SN12C renal 9.18% | UO-31 renal -99% | ACHN renal -84% | CAKI-1 renal -74.4% | CCRF-CEM leukemia 8.53%

Oc1cccc(-c2nc(-c3n[nH]c(=S)n3-c3ccccc3)cc3c2[nH]c2ccccc23)c1
active: SK-MEL-2 melanoma -9.51% | A498 renal -14.8%
inactive: EKVX NSCLC 50.3% | SN12C renal 44.9% | UO-31 renal 49.6% | TK-10 renal 47.9% | ACHN renal 53% | CAKI-1 renal 64.6% | CCRF-CEM leukemia 21.3% | MOLT-4 leukemia 26.2%

C#Cc1ccc(NC(=O)Cc2ccc(/C=C/C(=O)c3nccn3C)cc2)cc1
inactive: SK-MEL-2 melanoma 103% | EKVX NSCLC 78.4% | SN12C renal 68% | UO-31 renal 58.7% | TK-10 renal 94.9% | ACHN renal 96.5% | CAKI-1 renal 47.7% | A498 renal 105% | CCRF-CEM leukemia 21.4% | MOLT-4 leukemia 40.8%

N/C(=N\c1nc2ccccc2s1)NC(=O)Nc1ccccc1
inactive: SK-MEL-2 melanoma 30.2% | EKVX NSCLC 54% | SN12C renal 29% | UO-31 renal 46.3% | TK-10 renal 75.3% | ACHN renal 55.7% | CAKI-1 renal 44.3% | A498 renal 42.7% | CCRF-CEM leukemia 12.5% | MOLT-4 leukemia 27.8%
